Experimental data: PubChem BioAssay (NCATS)
A number with no mark means an inactive call. Inconclusive results are not listed. This is one part of the list. A call without a number means that no potency is given here. Active and inactive are the calls of the source. Unless noted, calls come from the whole dose curve; as a rule, active = well fitted curve in the direction sought with a large enough effect; inconclusive = small, poorly fitted or top-dose-only effect, or another doubt; inactive = no such curve, though single readings can be large; an effect the other way counts as inactive or inconclusive.

Key:
[1] = molecular target: Rap guanine nucleotide exchange factor 3 (Homo sapiens) (UniProt O95398); assay: Confirmatory qHTS for antagonist of cAMP-regulated guanine nucleotide exchange factor 3 (EPAC1) (AID 1645880); details: EPAC1 Rap1B-BODIPY-GDP exchange, fluorescence; activity, negative = inhibition: at 115 µM (top of the series); note: nearly all actives have a fitted effect of over 55% in size; note: potency is the fitted concentration of half-maximal effect
Sequence of Rap guanine nucleotide exchange factor 3 (Homo sapiens) (O95398 whole entry, looked up): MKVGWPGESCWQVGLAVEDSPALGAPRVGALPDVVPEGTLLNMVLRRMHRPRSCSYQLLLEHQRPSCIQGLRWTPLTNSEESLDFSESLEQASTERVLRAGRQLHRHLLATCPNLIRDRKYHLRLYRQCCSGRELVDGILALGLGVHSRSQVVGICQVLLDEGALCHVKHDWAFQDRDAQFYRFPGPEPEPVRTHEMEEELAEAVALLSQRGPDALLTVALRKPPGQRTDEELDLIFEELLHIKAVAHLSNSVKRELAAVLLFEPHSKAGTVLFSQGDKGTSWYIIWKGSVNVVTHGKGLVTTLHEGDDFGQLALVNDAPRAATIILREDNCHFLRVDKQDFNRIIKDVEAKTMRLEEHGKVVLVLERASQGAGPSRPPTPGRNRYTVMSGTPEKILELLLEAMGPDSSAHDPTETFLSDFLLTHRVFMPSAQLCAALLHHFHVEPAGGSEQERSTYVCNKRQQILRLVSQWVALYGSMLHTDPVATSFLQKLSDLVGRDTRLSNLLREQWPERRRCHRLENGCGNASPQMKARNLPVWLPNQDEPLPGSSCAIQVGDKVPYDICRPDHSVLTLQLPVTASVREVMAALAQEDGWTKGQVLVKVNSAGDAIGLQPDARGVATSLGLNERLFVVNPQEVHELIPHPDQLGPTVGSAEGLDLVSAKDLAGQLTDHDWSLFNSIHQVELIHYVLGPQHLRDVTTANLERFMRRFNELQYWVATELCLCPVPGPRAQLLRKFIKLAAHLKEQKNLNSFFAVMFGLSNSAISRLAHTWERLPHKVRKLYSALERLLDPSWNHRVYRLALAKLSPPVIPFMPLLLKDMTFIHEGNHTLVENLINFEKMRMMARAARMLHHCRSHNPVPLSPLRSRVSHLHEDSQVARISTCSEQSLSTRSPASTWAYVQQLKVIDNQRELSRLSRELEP
Summary of the method: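 Released BODIPY-GDP fluoresces less than Rap1-bound BODIPY-GDP; the signal is followed at 480/540 nm at 5-min intervals over 30 min, after 5 min at room temperature. Reactions contain 100 nM EPAC1, 250 nM RAP1B-BODIPY-GDP and 50 uM GDP; results are normalized to ATA and DMSO.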

[2] = molecular target: Rap guanine nucleotide exchange factor 3 (Homo sapiens) (UniProt O95398); assay: Confirmatory qHTS for agonist of cAMP-regulated guanine nucleotide exchange factor 3 (EPAC1) (AID 1645881); note: nearly all actives have a fitted effect of over 75% in size; note: potency is the fitted concentration of half-maximal effect;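 for activation: EPAC1 catalysed release of BODIPY-GDP from Rap1B seen as fluorescence loss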
[3] = molecular target: Rap guanine nucleotide exchange factor 4 (Homo sapiens) (UniProt Q8WZA2); assay: Confirmatory qHTS for agonist of cAMP-regulated guanine nucleotide exchange factor 4 (EPAC2) (AID 1645884);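 note: nucleotide exchange releases bodipy-GDP from Rap1 and this lowers its fluorescence; nearly all actives have a fitted effect of over 65% in size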; note: potency is the fitted concentration of half-maximal effect
Sequence of Rap guanine nucleotide exchange factor 4 (Homo sapiens) (Q8WZA2 whole entry, looked up): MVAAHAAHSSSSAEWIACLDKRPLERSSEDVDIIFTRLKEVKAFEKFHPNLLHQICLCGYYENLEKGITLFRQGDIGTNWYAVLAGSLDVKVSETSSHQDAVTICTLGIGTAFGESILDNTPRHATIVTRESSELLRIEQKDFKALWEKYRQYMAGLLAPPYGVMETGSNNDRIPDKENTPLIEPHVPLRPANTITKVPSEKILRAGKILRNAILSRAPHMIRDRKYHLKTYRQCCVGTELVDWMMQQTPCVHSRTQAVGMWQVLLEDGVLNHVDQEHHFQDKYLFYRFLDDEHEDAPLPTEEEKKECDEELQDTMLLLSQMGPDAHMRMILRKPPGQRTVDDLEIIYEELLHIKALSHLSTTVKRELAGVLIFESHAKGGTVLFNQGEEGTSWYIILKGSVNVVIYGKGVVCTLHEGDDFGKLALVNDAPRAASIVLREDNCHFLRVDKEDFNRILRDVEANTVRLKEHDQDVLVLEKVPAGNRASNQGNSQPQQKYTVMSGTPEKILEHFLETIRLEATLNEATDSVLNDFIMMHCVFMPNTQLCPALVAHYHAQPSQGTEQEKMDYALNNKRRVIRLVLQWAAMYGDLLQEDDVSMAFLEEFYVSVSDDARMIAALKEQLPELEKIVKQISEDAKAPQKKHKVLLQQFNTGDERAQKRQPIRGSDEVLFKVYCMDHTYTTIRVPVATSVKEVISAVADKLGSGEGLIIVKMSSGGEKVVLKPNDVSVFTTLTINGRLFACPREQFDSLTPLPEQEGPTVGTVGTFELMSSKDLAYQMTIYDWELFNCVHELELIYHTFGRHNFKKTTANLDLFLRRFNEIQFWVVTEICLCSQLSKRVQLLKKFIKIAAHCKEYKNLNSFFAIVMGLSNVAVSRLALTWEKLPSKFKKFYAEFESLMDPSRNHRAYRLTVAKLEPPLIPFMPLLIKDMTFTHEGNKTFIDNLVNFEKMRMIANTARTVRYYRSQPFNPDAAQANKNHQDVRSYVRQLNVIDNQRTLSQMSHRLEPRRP

[4] = molecular target: Rap guanine nucleotide exchange factor 3 (Homo sapiens) (UniProt O95398); assay: Counterscreen qHTS for agonist of cAMP-regulated guanine nucleotide exchange factor 3 (EPAC1) (AID 1645889); note: nearly all actives have a fitted effect of over 40% in size; note: potency is the fitted concentration of half-maximal effect
Summary of the method: (§1)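 Measured: fluorescence of BODIPY-GDP bound to Rap1B, which falls as exchange proceeds. Conditions include 50 uM competing GDP, 5 and 30 min reads, and a later cAMP challenge for antagonist detection.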

[5] = molecular target: Tumor susceptibility gene 101 protein (Homo sapiens) (UniProt Q99816); assay: qHTS Assay for Iinhibitors of HIV-1 Budding by Blocking the Interaction of PTAP/TSG101: Hit Validation (AID 651600); note: potency is the fitted concentration of half-maximal effect; nearly all actives have a fitted effect of over 70% in size
Sequence of Tumor susceptibility gene 101 protein (Homo sapiens) (Q99816 whole entry, looked up): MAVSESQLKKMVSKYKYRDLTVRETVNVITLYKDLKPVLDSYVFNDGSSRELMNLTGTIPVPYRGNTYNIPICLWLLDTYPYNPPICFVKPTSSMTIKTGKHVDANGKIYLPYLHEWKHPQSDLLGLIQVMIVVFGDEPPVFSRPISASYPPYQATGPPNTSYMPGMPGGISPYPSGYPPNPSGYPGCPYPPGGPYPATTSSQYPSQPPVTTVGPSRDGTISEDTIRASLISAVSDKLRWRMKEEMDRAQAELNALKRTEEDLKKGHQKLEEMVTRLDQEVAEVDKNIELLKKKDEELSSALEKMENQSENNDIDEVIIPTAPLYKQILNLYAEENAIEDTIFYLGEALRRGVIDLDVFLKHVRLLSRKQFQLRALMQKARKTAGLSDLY
Summary of the method: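 Measuring PTAP–Tsg101 interaction by FP: protein at 10 uM and fluorescent peptide at 50 nM (final), buffer 10 mM HEPES pH 7.5 with 0.15 M NaCl, 3 mM EDTA, 0.1 mM TCEP, 0.01% Tween 20; 20 min incubation, r.t.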

[6] = molecular target: Rap guanine nucleotide exchange factor 3 (Homo sapiens) (UniProt O95398); assay: Counterscreen qHTS for antagonist of cAMP-regulated guanine nucleotide exchange factor 3 (EPAC1) (AID 1645888); note: potency is the fitted concentration of half-maximal effect
Summary of the method: as §1

[7] = AP1 Signaling Pathway (AID 357; active = well fitted curve in either direction with a large enough effect, not every such curve was filed as active;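 note: ME-180 reporter cells stimulated with EGF at its EC50 level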); details: ME-180 (cervical carcinoma) AP-1-bla reporter, EGF-induced, beta-lactamase ratio, 5 h; at 7.69 µM (top of the series) unless noted
Summary of the method: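 First, ME-180 AP-1-bla cells were cultured overnight at 37 °C in low-serum Opti-MEM. Next, titrated compounds with EC50 EGF were incubated 5 hours. Finally, CCF4 was added for 2.5 hours and the 460/530 nm ratio recorded.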

[8] = NFAT Signaling Pathway (AID 444; active = well fitted curve in either direction with a large enough effect, not every such curve was filed as active;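 note: carbachol stimulus at about its EC50 of 1 µM final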); details: Jurkat NFAT-bla M1, carbachol, beta-lactamase ratio, 5 h; at 7.69 µM (top of the series) unless noted
Summary of the method: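 Jurkat cells carrying an NFAT-driven β-lactamase reporter and co-transfected muscarinic M1 receptor were treated with compound plus carbachol (1 uM final, an EC50 level) for 5 h at 37 °C. CCF4 loading followed for 1 h at RT; 460/530 nm ratio gave %activity.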

[9] = Stat Signaling Pathway (AID 446; active = well fitted curve in either direction with a large enough effect, not every such curve was filed as active;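 note: ME-180 cervical cancer cells given 40 pM IL-6 alongside compound; SIE-controlled beta-lactamase reporter measured as 460/530 nm FRET emission ratio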)
Summary of the method: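 Compound effects on IL-6-induced STAT reporter activity were measured in ME-180 cells. After overnight culture, cells were co-treated with 40 pM IL-6 for 5 hrs before beta-lactamase substrate loading at room temperature.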

[10] = molecular target: Glucocorticoid receptor (Homo sapiens) (UniProt P04150); assay: GR-GFP Redistribution (AID 450;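 active = compounds whose dose series gives a full or clear partial fitted curve of increased nuclear translocation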; note: potency is the fitted concentration of half-maximal effect); details: U2OS GR-GFP nuclear translocation, laser cytometry, 2 h
Sequence of Glucocorticoid receptor (Homo sapiens) (P04150 whole entry, looked up): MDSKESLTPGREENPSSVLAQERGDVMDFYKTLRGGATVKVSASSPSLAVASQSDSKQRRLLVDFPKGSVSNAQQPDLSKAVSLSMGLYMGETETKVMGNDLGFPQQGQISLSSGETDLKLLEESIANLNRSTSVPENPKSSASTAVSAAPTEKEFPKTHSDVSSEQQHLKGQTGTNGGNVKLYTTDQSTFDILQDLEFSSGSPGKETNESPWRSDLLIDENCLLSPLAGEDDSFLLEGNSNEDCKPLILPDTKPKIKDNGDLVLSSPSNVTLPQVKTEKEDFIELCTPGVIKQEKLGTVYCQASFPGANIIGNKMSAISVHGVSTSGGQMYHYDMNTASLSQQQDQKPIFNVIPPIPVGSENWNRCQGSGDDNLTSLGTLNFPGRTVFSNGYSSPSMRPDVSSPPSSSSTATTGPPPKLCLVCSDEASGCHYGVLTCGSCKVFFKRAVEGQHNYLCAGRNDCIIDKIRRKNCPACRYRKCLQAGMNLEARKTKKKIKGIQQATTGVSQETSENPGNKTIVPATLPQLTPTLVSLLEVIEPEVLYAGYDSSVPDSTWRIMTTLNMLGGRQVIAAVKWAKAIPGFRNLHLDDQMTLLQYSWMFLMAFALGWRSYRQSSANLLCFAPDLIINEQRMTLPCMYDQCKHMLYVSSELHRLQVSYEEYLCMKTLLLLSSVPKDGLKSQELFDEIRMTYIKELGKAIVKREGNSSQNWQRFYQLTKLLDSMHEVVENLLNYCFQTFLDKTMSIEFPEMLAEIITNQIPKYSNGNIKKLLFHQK

[11] = molecular target: Cytochrome P450 3A4 (Homo sapiens) (UniProt P08684); assay: qHTS Assay for Inhibitors and Substrates of Cytochrome P450 3A4 (AID 884); note: potency is the fitted concentration of half-maximal effect; nearly all actives have a fitted effect of over 50% in size
Sequence of Cytochrome P450 3A4 (Homo sapiens) (P08684 whole entry, looked up): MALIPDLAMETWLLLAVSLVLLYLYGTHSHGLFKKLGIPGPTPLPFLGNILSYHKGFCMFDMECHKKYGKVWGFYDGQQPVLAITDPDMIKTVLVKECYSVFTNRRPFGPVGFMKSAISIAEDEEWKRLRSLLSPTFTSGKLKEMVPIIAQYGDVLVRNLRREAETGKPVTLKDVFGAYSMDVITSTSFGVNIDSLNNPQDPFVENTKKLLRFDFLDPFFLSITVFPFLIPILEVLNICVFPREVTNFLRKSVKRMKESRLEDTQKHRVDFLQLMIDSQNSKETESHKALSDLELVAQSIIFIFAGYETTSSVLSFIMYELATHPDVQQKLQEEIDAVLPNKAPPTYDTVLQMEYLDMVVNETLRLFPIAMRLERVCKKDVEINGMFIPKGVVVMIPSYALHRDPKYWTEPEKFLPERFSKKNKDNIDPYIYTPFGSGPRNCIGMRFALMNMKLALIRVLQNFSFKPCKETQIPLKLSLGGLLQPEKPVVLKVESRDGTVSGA
Summary of the method: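 Luminescent readout of luciferin produced by CYP3A4 (20 nM) dealkylation of Luciferin-PPXE, 25 uM (its KM). NADPH-driven reaction ran 60 min at RT after 10 min compound preincubation; data scaled to 57 uM ketoconazole as 100% inhibition.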

[12] = molecular target: Cytochrome P450 3A4 (Homo sapiens) (UniProt P08684); assay: qHTS Assay for Activators of Cytochrome P450 3A4 (AID 885); note: nearly all actives have a fitted effect of over 65% in size
Summary of the method: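 CYP3A4 activity: Luciferin-PPXE O-dealkylation, 25uM substrate, 200mM KPO4, RT throughout. Read-out is luciferase luminescence; higher values reflect activation.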

[13] = molecular target: DNA polymerase eta (Homo sapiens) (UniProt Q9Y253); assay: qHTS for Inhibitors of Polymerase Eta: Confirmatory Assay for Cherry-picked Compounds (AID 720502); details: Pol eta primer extension, TAMRA/BHQ fluorescence, 10 min; note: potency is the fitted concentration of half-maximal effect
Sequence of DNA polymerase eta (Homo sapiens) (Q9Y253 whole entry, looked up): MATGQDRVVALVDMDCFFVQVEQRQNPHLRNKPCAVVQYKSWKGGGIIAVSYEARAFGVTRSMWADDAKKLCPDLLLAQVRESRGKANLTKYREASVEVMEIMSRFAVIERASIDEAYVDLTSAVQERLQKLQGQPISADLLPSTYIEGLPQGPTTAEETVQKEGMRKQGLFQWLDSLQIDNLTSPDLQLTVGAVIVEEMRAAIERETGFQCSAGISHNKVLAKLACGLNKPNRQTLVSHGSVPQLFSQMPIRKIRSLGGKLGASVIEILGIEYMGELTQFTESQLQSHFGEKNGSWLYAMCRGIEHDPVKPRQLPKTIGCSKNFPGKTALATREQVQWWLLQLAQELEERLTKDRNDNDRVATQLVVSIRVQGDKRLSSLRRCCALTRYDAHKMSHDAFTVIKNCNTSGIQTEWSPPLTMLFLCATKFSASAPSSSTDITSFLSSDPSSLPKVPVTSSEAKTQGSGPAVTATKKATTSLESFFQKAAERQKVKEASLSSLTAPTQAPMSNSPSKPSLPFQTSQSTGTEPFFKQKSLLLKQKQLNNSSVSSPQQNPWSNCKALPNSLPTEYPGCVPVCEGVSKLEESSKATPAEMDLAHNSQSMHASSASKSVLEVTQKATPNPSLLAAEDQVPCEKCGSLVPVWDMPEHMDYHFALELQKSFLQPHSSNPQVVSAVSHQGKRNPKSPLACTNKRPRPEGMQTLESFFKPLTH
Summary of the method: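 Compounds are preincubated 15 min at room temperature with 10 nM human Pol eta, with buffer-only wells serving as negative control. Adding 50 nM final substrate starts the reaction, and TAMRA fluorescence is read over 10 min.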

[14] = qHTS for Inhibitors of Ubiquitin-specific Protease USP2a Using CHOP2 as the Reporter: K633 Counterscreen (AID 652168)
Summary of the method: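 Detection-system control: fluorescence of K48-linked DiUb-4IQF substrate (100 nM as added) tracked over time, Ex 525/Em 598, with pinned compounds and no enzyme, in pH 8 Tris buffer containing beta-mercaptoethanol and 0.05% Chaps.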

[15] = qHTS for Inhibitors of Ubiquitin-specific Protease USP2a Using CHOP2 as the Reporter: Cytotox Assay (AID 652170);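 note: HCT116 human colon cancer cells at 600 per well; nearly all actives have a fitted effect of over 70% in size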
Summary of the method: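 Cytotoxicity read as ATP luminescence (CellTiter-Glo) after 72 hr compound treatment at 37 deg C. Cells: HCT116, 600/well in DMEM plus 10% FBS. Normalization between DMSO-treated cells and cell-free wells.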

[16] = molecular target: Ubiquitin carboxyl-terminal hydrolase 2 (Homo sapiens) (UniProt O75604); assay: qHTS for Inhibitors of Ubiquitin-specific Protease USP2a Using CHOP2 as the Reporter: K484 Substrate (AID 652173); details: USP2 cleavage of DiUb K48 IQF substrate, fluorescence;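 note: cleavage of internally quenched K48 di-ubiquitin substrate measured as rising fluorescence over time; potency is the fitted concentration of half-maximal effect; nearly all actives have a fitted effect of over 70% in size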
Sequence of Ubiquitin carboxyl-terminal hydrolase 2 (Homo sapiens) (O75604 whole entry, looked up): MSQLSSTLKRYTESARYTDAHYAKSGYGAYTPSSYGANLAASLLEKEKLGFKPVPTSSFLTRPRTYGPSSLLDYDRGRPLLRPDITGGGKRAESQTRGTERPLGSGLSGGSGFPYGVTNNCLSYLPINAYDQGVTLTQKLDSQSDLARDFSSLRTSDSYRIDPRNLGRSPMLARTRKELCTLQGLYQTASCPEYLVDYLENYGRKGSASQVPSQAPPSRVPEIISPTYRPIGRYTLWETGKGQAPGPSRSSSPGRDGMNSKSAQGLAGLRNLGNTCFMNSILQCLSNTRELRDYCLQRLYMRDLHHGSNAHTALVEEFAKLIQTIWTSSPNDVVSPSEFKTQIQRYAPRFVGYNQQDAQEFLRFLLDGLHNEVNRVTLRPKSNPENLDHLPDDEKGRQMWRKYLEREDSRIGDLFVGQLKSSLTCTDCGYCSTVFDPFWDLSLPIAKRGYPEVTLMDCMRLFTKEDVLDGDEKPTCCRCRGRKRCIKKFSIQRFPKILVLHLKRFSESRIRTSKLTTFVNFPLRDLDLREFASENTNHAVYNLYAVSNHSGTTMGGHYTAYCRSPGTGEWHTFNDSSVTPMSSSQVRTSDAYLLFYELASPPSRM
Summary of the method: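 Kinetic fluorescence (Ex 525/Em 598) tracked cleavage of an internally quenched K48 di-ubiquitin substrate, added as a 100 nM solution. The enzyme was added as a 5 nM USP2 solution before compound pinning, with no-enzyme controls. Buffer: Tris pH 8, beta-mercaptoethanol, CHAPS.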

O=C(NCc1ccc(F)cc1)c1cccc2c1C(=O)c1ccc(N3CCOCC3)cc1S2(=O)=O
Potency [1]: inactive | Potency [2]: 56.2 µM (active) | Potency [3]: 89.1 µM (active) | Potency [4]: 56.2 µM (active)

CSCCC(NS(=O)(=O)c1ccc2c(c1)oc(=O)n2C)C(=O)NC1CCCCC1 (stereo unspecified)
Potency [1]: inactive | Potency [2]: inactive | Potency [3]: inactive | Potency [4]: inactive

O=C(CN1CCCCC1)Nc1cc(Cl)ccc1Oc1ccccc1
Potency [1]: inactive | Potency [2]: inactive | Potency [3]: inactive | Potency [4]: inactive

Oc1[nH]c2ccc(Br)cc2c1N=Nc1ccc(F)cc1
Potency [5]: 10.3 µM (active) | Potency [1]: 84.9 µM (active) | Potency [2]: inactive | Potency [3]: inactive | Potency [6]: 70.8 µM (active) | Potency [4]: inactive

O=C(O)Cc1ccc(C(=O)c2ccc(Cl)cc2Cl)s1
Potency [1]: inactive | Potency [2]: inactive | Potency [3]: inactive | Potency [4]: inactive

O=c1cc2oc3cc(O)c(O)cc3c(-c3ccccc3[N+](=O)[O-])c-2cc1O
Potency [1]: 10.7 µM (active) | Potency [2]: inactive | Potency [3]: inactive | Potency [4]: inactive

COc1ccccc1CN(C(=O)CNC(=O)c1ccco1)C(C(=O)NCC1CCCO1)c1ccc(OC)c(OC)c1 (stereo unspecified)
Potency [1]: inactive | Potency [2]: inactive | Potency [3]: inactive | Potency [4]: inactive

O=C(/C=N/O)NCCCN1CCOCC1
activity change, negative = inhibition [7]: -1.51% [at 17.2 µM] | activity change, negative = inhibition [8]: 14.3% [at 17.2 µM] | outcome [9]: inactive | Potency [1]: inactive | Potency [2]: inactive | Potency [3]: inactive | Potency [6]: inactive

COc1ccc(C2CC2/C(=N/O)c2ccccn2)cc1 (stereo unspecified)
Potency [1]: inactive | Potency [2]: inactive | Potency [3]: inactive | Potency [4]: inactive

NS(=O)(=O)c1cccc(Nc2nc3ccccc3nc2NS(=O)(=O)c2ccc(Cl)cc2)c1
Potency [1]: 75.7 µM (active) | Potency [2]: inactive | Potency [3]: inactive | Potency [4]: inactive

Cc1cc(C)c2nc(N3C(=O)C(O)=C(C(=O)c4ccco4)C3c3cccc(O)c3)sc2c1 (stereo unspecified)
Potency [1]: 26.9 µM (active) | Potency [2]: inactive | Potency [3]: inactive | Potency [4]: inactive

CCOCCCn1c(=N)c(S(=O)(=O)c2ccccc2)cc2c(=O)n3cc(C)ccc3nc21
Potency [1]: inactive | Potency [2]: inactive | Potency [3]: inactive | Potency [4]: inactive

COCCCNC(=O)C(C#N)c1nc2ccccc2nc1N1CCN(Cc2ccccc2)CC1 (stereo unspecified)
outcome [9]: inactive | Potency [10]: > 20.6 µM | Potency [1]: 75.7 µM (active) | Potency [2]: inactive | Potency [3]: inactive | Potency [6]: inactive | Potency [4]: inactive

CC(C)(C)NC(=O)C(c1ccc(C(F)(F)F)cc1)n1c(=O)c(-c2ccco2)nc2ccccc21 (stereo unspecified)
Potency [1]: 75.7 µM (active) | Potency [2]: inactive | Potency [3]: inactive | Potency [4]: inactive

CC(=O)NC(c1ccc(Cl)cc1)c1ccc2cccnc2c1O (stereo unspecified)
Potency [1]: inactive | Potency [2]: inactive | activation [3]: -1.77% [at 17.1 µM, percent relative to cAMP agonist control] | activation [4]: 6.93% [at 30.8 µM]

CC(C)Cn1c(N)c(C(=O)COC(=O)c2cc(-c3ccco3)nc3ccccc23)c(=O)n(C)c1=O
Potency [11]: 15.8 µM (active) | outcome [12]: inactive | Potency [1]: 30.1 µM (active) | Potency [2]: inactive | Potency [3]: inactive | Potency [6]: inactive | Potency [4]: inactive

Cc1nc(S/C(=C/c2ccc(-c3cc(Cl)ccc3C)o2)C(=O)O)n[nH]1
Potency [1]: 26.9 µM (active) | Potency [2]: inactive | Potency [3]: inactive | Potency [4]: inactive

CCOC(=O)c1c(NC(=O)CSc2nnc(C)c(=O)[nH]2)sc(C)c1-c1ccc(C)cc1
Potency [1]: 75.7 µM (active) | Potency [2]: inactive | Potency [3]: inactive | Potency [4]: inactive

CC(=O)NC(c1cccc(F)c1)c1nc(-c2cccs2)cs1 (stereo unspecified)
Potency [1]: inactive | Potency [2]: inactive | Potency [3]: inactive | Potency [4]: inactive

C=CCn1c(SCc2cc([N+](=O)[O-])cc3c2OCOC3)nc2cc(C(=O)O)ccc2c1=O
Potency [1]: 75.7 µM (active) | Potency [2]: inactive | Potency [3]: inactive | Potency [4]: inactive

CCc1c(C)c(C#N)c2nc3ccccc3n2c1-n1nc(C)cc1C
activity change, negative = inhibition [7]: -8.93% [at 17.2 µM] | activity change, negative = inhibition [8]: -9.34% [at 17.2 µM] | outcome [9]: inactive | Potency [10]: > 20.6 µM | Potency [1]: inactive | Potency [2]: inactive | activation [3]: 5.42% [at 17.1 µM, percent relative to cAMP agonist control] | activity change, negative = inhibition [6]: 12.9% [at 30.8 µM] | activation [4]: 30.6% [at 30.8 µM]

CCOC(=O)/C(C#N)=C\c1ccc(N2CCN(C/C=C/c3ccccc3)CC2)cc1
Potency [5]: 20.6 µM (active) | Potency [1]: inactive | Potency [2]: 79.4 µM (active) | Potency [3]: 100 µM (active) | Potency [6]: inactive | Potency [4]: 70.8 µM (active)

Cc1cc(C(=O)N/N=C/c2ccc(O)c([N+](=O)[O-])c2)c(C)n1-c1ccc(F)cc1
Potency [13]: 75.7 µM (active) | Potency [1]: 42.6 µM (active) | Potency [2]: inactive | Potency [3]: inactive | Potency [6]: inactive | Potency [4]: inactive

O=C(c1ccc(-c2ccccc2Cl)o1)N1CCC1
Potency [1]: inactive | Potency [2]: inactive | activation [3]: 0.137% [at 17.1 µM, percent relative to cAMP agonist control] | activation [4]: 3.77% [at 30.8 µM]

Cc1cc(NS(=O)(=O)c2ccc(Nc3nc(-c4ccc(C)c(C)c4)cs3)cc2)no1
outcome [14]: inactive | outcome [15]: inactive | Potency [16]: 27.3 µM (active) | Potency [1]: 75.7 µM (active) | Potency [2]: inactive | Potency [3]: inactive | Potency [6]: inactive

COC(=O)c1cc(C(=O)OC)n(Cc2ccc(F)cc2)c1C
Potency [1]: inactive | Potency [2]: inactive | Potency [3]: inactive | Potency [4]: inactive

COc1ccc2c(c1)CCC1(C)CC(=O)C(Br)=C21 (stereo unspecified)
Potency [1]: inactive | Potency [2]: inactive | Potency [3]: inactive | Potency [4]: inactive
